# LMP1 NFkB inh: EBV LMP1-driven NF-kappaB luciferase reporter inhibitors, primary screen, cell-based, luminescence, single point; LMP1-induced NF-kappaB luciferase reporter cells; inhibition, % at 12.5 µM; 350,000 compounds, 0.69% hits; AID 504558, 2011; in the data active means inhibition above about 41%;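 further: 0% = neutral control wells and 100% = reference inhibitor control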
# Peg3 prom inh: Peg3 promoter-driven luciferase inhibitors, primary screen, cell-based, HeLa, luciferase luminescence | inhibition, % at 20 µM | 360,000 compounds, 1.7% hits | HeLa PEG-Prom luciferase reporter, overnight;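 active means inhibition of at least 50% at 20 µM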
# CF NFkB block: inhibitors of PAF-induced NF-kB signaling, primary screen, cell-based, GFP fluorescence, uHTS. inhibition, % at 5 µM. 360,000 compounds, 0.86% hits. KKLEB NF-kB-GFP reporter, GFP fluorescence overnight. AID 588850, 2011;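 active means at least 50% inhibition at 5 µM, scaled per plate between neutral and stimulator controls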;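 further: PAF is a Pseudomonas aeruginosa culture filtrate used as stimulus; plate controls were PAF-stimulated DMSO wells for no effect and unstimulated DMSO wells for full effect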
# KKLEB tox: cytotoxicity in KKLEB CF airway cells, primary screen, cytotoxicity control for CF NF-kB inhibitor project, cell-based, uHTS, fluorescence assay plates; KKLEB CF airway cells viability, ATPlite luminescence, overnight; hits give low values; cells stimulated with P. aeruginosa culture filtrate; activity change (cytotoxicity), % at 5 µM; 360,000 compounds, 0.36% hits;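 active means corrected activity change at or below -50% at 5 µM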
# Shn3 3UTR inh: reduction of Shn3 3'UTR firefly luciferase signal, primary screen, Schnurri-3 inhibitor project, cell-based, Clone20 osteoblasts, set 2 | inhibition, % at 12.5 µM | Clone20 osteoblast Shn3 3'UTR firefly luciferase, 24 h | 360,000 compounds, 0.52% hits | AID 588674, 2011;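 active means mean inhibition of at least 75% with every replicate also reaching 75%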;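 further: 0% = median of neutral control wells and 100% = pilot-screen positive control compound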
# MITF TRPM1 inh: inhibitors of MITF-dependent TRPM1 promoter reporter, primary screen, cell-based, SK-MEL-5, single point, luciferase | SK-MEL-5 TRPM1 promoter luciferase, 24 h | inhibition, % at 12.5 µM | 330,000 compounds, 0.83% hits | AID 488899, 2010;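 active means mean inhibition across replicates of 60% or more, whatever share of single replicates reaches that level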
# An asterisk follows results filed as active; ? = inconclusive; · = no result shown. An excerpt weighted towards active compounds, which were near 2.9% of everything screened.
SMILES,LMP1 NFkB inh,Peg3 prom inh,CF NFkB block,KKLEB tox,Shn3 3UTR inh,MITF TRPM1 inh
COc1cccc(/C=C2\SC(=S)N(CCC(=O)N3CCCCC3CCO)C2=O)c1 (stereo not drawn),3,43,31,-16,-53,-5
CC1=C(CC(=O)O)c2cc(F)ccc2C1=Cc1ccc(S(C)(=O)=O)cc1,83*,9,8,-12,-3,2
CCN(CC)CCNc1cc(C)c(C#N)c2nc3ccccc3n12,-3,7,-21,-4,-28,15
O=C(CNC(=O)c1nn(Cc2ccccc2)c(=O)c2ccccc12)Nc1ccc(F)c(F)c1F,5,2,47,-56*,8,4
O=C(Nc1cccc(S(=O)(=O)Nc2ccc(Cl)cc2)c1)c1ccc(Cl)nc1,14,19,-2,10,91*,35
COC1C=CC=C(C)C(=O)NC2=CC(=O)C(N)=C(CC(C)CC(OC)C(O)C(C)C=C(C)C1OC(N)=O)C2=O (stereo not drawn),72*,64*,64*,17,87*,65*
O=C(OCn1ncc(Cl)c(Cl)c1=O)c1cccc(C(F)(F)F)c1,0,104*,78*,-38,97*,94*
CC(C)Oc1ccc(S(=O)(=O)N2CCOCC2)cc1NC(=O)CC1CC2CCC1C2 (stereo not drawn),-16,13,8,6,-5,·
CCCCCCCCNS(=O)(=O)CCNCc1ccco1,-6,10,-3,-9,2,-9
CC(=O)c1c(C)oc2ccc(N(C(C)=O)S(=O)(=O)c3ccc(Cl)c([N+](=O)[O-])c3)cc12,31,104*,42,-9,-10,65*
COc1ccc(NC(=O)c2ccc(F)cc2)cc1S(=O)(=O)Nc1cc(C)ccc1Br,1,54*,-8,-1,4,10
CCC1SC(C)C/C(=N/NC(N)=O)C1C (stereo not drawn),-2,1,-1,2,-21,-2
CCC(CC)CC1CN2CCc3cc(OC)c(OC)cc3C2CC1(O)CC (stereo not drawn),3,-7,12,5,85*,·
Nc1c(C(=O)N2CCOCC2)sc2nc3c(cc12)CCCC3,56*,36,6,-11,47,55
CC(C)(C)OC(=O)CC[C@@H](C(=O)NCCCCCCCCCCC(=O)N1CCN(C(=O)OC(C)(C)C)CC1)n1cc(CCCCCNC(=O)OC(C)(C)C)nn1,6,2,-3,8,31,12
CC(C)(C)C1C/C(=C/c2ccccn2)C(=O)/C(=C/c2ccccn2)C1 (stereo not drawn),86*,102*,89*,-53*,95*,102*
Cn1c(N)c(C(=O)N2CCN(c3ccccc3)CC2)c(=O)n(C)c1=O,-7,6,0,6,0,·
N=c1n(CCO)c2ccccc2n1CCOc1ccc(Cl)cc1Cl,-57,103*,14,-24,12,4
Cc1nn(-c2ccccc2)c(Cl)c1C(=O)NCc1ccccc1F,-7,-17,11,-5,1,0
CSc1cccc2sc(NC(=O)C3=COCCO3)nc12,-9,-192,-19,3,-42,-78
CCCCCOc1ccc(NS(C)(=O)=O)cc1,78*,-159,-16,1,-25,-28
CCOc1ccc(OCc2cccc(C(=O)N/N=C/c3cccnc3)c2)cc1,75*,-71,-7,1,7,57
COc1ccc(-n2c(SCC(=O)Nc3ccc4c(c3)OCO4)nc3c(c2=O)SCC3)cc1,76*,15,-11,3,-4,2
CC(=O)c1ccc(OCC(O)CN2CCN(CCN3C(=O)c4cccc5cccc(c45)C3=O)CC2)cc1 (stereo not drawn),-7,50*,-27,-2,11,-3
COc1ccc(NC(=O)c2cc(C3CCCCN3S(=O)(=O)c3cccs3)on2)c(C)c1 (stereo not drawn),·,-1,20,4,24,·
SMILES,LMP1 NFkB inh,Peg3 prom inh,CF NFkB block,KKLEB tox,Shn3 3UTR inh,MITF TRPM1 inh
Cc1ccc([C@H]2C[C@H](O)[C@@H](n3cc(COC(=O)c4ccccc4)nn3)CN2C(=O)c2cccs2)cc1,-9,7,2,5,-1,·
CCN(CC)c1nc(C=Cc2ccc(N(C)C)cc2)c2nccnc2n1,16,-4,-423,19,57,·
COC(=O)c1c(NC(=S)NN2CCN(C)CC2)sc2c1CCC(C)C2 (stereo not drawn),-18,107*,26,-45,17,51
COc1ccc(-c2nn(-c3ccccc3)cc2/C=C/C(=O)N2CCN(c3ccccn3)CC2)cc1,14,52*,38,-15,16,0
CCN(CC)CCCNc1nc2cc(OC)c(OC)cc2c2nc(-c3cccnc3)nn12,-21,-12,-83,-5,5,-23
O=C(c1ccccn1)N1CC=C(c2ccccc2)CC1,9,-29,0,9,11,-2
CCCc1cc(=O)oc2cc(C)cc(OCC(=O)Nc3ccccn3)c12,-16,15,-28,6,-5,-10
Cc1ccc(S(=O)(=O)N(C(=O)c2ccncc2)c2ccc(OC(=O)c3ccncc3)cc2)cc1,11,17,21,-6,-1,16
O=C(Nc1ccc(N2CCCCC2)c(S(=O)(=O)Nc2ccccc2Cl)c1)c1cccnc1,0,20,-36,16,60,12
CC(C)(C)N(NC(=O)Nc1ccc(F)cc1)C(=O)c1ccccc1,2,-2,21,5,16,-3
O=C(O)c1ccc2oc(=O)c(S(=O)(=O)c3ccc(F)cc3)cc2c1,3,5,6,-9,12,8
COc1cc2nc(NCC3CCCO3)n3nc(-c4cccnc4)nc3c2cc1OC (stereo not drawn),-11,55*,-30,-5,5,1
COc1cc(N2CCCC2)c(OC)cc1/C=C(/C#N)c1ccc(Br)cc1,3,53*,-60,-3,-12,-12
c1ccc(COc2ncnc3c2ncn3CCCNC2CCN(Cc3ccccc3)CC2)cc1,-35,61*,33,-27,1,·
CC(=O)C1CCC2C3CC=C4CC(SC(=N)N)CCC4(C)C3CCC12C (stereo not drawn),10,97*,6,1,?,90*
CCCC(=O)N(Cc1cc2cc(OC)ccc2[nH]c1=O)c1ccc(OC)cc1,-1,23,-8,3,10,·

# Compound activity as filed in PubChem.
